Experimental data published in PubChem BioAssay (EPA / NIEHS).
“And” between values parts separate entries of the source, which are not always exact repeats. Equal values may be shown once. Results filed as inconclusive are left out. Some structures have more than one record in an assay (separate samples or runs), and their calls can disagree. The source made the active and inactive calls. How the source made its calls: active means hit-call score of the fitted dose curve at least 0.9, where 1 is the maximum; inconclusive means response in the unintended direction; inactive means score below 0.9.

What was measured:
[1] = molecular target: Estrogen receptor (Homo sapiens) (UniProt P03372); experiment: ATG_hERa_XSP2: Attagene TRANS-FACTORIAL Multi-Species (XSP2) HepG2 Assay for human Estrogen Receptor (ERa) (AID 2283827)
Sequence of Estrogen receptor (Homo sapiens) (P03372 whole entry, looked up, the tested form may be a part): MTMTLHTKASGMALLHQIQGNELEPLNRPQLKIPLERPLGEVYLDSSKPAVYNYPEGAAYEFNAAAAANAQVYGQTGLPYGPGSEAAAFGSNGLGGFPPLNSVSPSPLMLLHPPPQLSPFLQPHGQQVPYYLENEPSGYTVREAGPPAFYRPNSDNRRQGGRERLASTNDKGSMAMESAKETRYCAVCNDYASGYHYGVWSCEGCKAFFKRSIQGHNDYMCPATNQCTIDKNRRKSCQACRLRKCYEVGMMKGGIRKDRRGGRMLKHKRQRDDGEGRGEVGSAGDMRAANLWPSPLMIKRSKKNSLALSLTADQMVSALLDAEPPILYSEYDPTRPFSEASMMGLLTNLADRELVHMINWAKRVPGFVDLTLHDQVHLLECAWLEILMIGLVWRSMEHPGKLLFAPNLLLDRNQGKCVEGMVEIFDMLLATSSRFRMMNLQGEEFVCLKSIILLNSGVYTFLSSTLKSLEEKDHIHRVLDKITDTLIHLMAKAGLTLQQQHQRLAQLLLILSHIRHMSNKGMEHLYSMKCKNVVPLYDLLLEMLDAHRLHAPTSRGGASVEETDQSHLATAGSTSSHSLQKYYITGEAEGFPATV
Procedure, shortened: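 HepG2 cells transiently transfected with multiplexed GAL4-UAS reporters driven by chimeric receptor-Gal4 proteins, dosed 24 h with 3 nM 6-alpha-fluorotestosterone and 1.5 nM norgestrel present. Reporter mRNA by RT-PCR and capillary electrophoresis; gain-of-signal fit versus DMSO.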

[2] = system: frog Estrogen Receptor (ER2), gene 100174814; experiment: ATG_frER2_XSP2: Attagene TRANS-FACTORIAL Multi-Species (XSP2) HepG2 Assay for frog Estrogen Receptor (ER2) (AID 2283828)
Procedure, shortened: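 Human liver HepG2, transient MRTU transfection (TRANS format, exogenous NR–Gal4). 24 h cpd exposure. Total RNA → RT → PCR → FAM label → HpaI cut → CE. Positive direction vs DMSO.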

[3] = molecular target: Peroxisome proliferator-activated receptor gamma (Homo sapiens) (UniProt P37231); experiment: ATG_hPPARg_XSP2: Attagene TRANS-FACTORIAL Multi-Species (XSP2) HepG2 Assay for human Peroxisome Proliferator-activated Receptor gamma (PPARg) (AID 2283829);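 further: actives raise reporter mRNA above DMSO so AC50 reflects PPARg activation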
Sequence of Peroxisome proliferator-activated receptor gamma (Homo sapiens) (P37231 whole entry, looked up, the tested form may be a part): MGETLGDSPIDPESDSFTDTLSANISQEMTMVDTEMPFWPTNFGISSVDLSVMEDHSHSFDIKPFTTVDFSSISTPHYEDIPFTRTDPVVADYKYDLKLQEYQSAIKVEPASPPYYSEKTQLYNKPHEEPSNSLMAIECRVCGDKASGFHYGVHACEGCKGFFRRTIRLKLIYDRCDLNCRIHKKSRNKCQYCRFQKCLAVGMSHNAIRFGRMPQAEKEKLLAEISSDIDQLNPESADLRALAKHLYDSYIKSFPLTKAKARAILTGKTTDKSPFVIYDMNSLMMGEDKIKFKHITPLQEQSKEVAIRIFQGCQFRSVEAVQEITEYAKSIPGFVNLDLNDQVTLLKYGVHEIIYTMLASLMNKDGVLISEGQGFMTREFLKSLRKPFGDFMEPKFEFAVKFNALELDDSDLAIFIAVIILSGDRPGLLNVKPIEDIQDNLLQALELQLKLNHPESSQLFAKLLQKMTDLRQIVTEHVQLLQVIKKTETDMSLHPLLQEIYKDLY
Procedure, shortened: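 Reporter transcripts were measured by RT-PCR, fluorescent labeling, HpaI digestion and capillary electrophoresis, relative to DMSO, 24 h post-dosing. Transiently transfected HepG2 expressed NR-Gal4 chimeras regulating GAL4-UAS reporters; medium contained 3 nM 6-alpha-fluorotestosterone plus 1.5 nM norgestrel.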

[4] = molecular target: mouse Peroxisome Proliferator-activated Receptor gamma (PPARg), Pparg (gene 19016) (UniProt P37238); experiment: ATG_mPPARg_XSP2: Attagene TRANS-FACTORIAL Multi-Species (XSP2) HepG2 Assay for mouse Peroxisome Proliferator-activated Receptor gamma (PPARg) (AID 2283830);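 further: hits are gains in reporter mRNA above DMSO so AC50 marks activation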
Sequence of mouse Peroxisome Proliferator-activated Receptor gamma (PPARg), Pparg (gene 19016) (P37238 whole entry, looked up, the tested form may be a part): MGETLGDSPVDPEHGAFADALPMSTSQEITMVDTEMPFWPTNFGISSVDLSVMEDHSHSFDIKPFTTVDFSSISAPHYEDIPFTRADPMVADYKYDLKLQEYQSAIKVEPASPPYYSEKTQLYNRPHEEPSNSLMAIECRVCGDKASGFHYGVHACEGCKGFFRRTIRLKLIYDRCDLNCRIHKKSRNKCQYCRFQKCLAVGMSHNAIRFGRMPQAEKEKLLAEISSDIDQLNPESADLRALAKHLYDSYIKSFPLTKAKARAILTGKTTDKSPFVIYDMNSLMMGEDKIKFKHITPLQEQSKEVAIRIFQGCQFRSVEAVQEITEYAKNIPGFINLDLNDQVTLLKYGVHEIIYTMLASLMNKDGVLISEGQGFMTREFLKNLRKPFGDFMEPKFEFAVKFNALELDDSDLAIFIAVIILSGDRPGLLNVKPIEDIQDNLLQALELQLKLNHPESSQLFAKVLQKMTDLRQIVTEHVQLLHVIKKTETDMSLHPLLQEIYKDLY
Procedure, shortened: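 HepG2 cells transiently transfected with GAL4-UAS reporter units for chimeric NR-Gal4 proteins including mouse PPARg, exposed 24 h; medium contained 3 nM 6-alpha-fluorotestosterone and 1.5 nM norgestrel. Reporter mRNA quantified by RT-PCR, HpaI digestion and capillary electrophoresis, vs DMSO.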

[5] = molecular target: Nuclear receptor subfamily 1 group I member 2 (Mus musculus) (UniProt O54915); experiment: ATG_mPXR_XSP2: Attagene TRANS-FACTORIAL Multi-Species (XSP1) HepG2 Assay for mouse Pregnane X Receptor (PXR) (AID 2283831)
Sequence of Nuclear receptor subfamily 1 group I member 2 (Mus musculus) (O54915 whole entry, looked up, the tested form may be a part): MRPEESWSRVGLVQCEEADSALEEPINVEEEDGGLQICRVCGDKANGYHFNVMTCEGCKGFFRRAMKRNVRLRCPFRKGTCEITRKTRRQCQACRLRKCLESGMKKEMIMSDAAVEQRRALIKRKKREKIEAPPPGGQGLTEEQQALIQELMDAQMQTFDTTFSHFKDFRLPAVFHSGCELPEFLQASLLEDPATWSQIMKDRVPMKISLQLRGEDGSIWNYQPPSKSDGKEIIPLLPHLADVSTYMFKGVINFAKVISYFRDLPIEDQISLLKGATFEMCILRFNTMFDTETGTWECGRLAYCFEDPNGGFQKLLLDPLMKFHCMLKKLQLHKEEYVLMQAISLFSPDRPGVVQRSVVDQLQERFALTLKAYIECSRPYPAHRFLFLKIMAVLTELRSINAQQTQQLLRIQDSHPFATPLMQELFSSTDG
Procedure, shortened: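 Reporter transcripts measured after 24 h dosing by RT-PCR with 6-FAM labelling, HpaI digestion and capillary electrophoresis. Transiently transfected HepG2 with NR-Gal4 chimeras; increase over DMSO baseline scored.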

[6] = molecular target: zebrafish Thyroid Hormone Receptor alpha (TRa), thraa (gene 30670) (UniProt Q98867); experiment: ATG_zfTRa_XSP2: Attagene TRANS-FACTORIAL Multi-Species (XSP1) HepG2 Assay for zebrafish Thyroid Hormone Receptor alpha (TRa) (AID 2283832);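 further: actives raise zebrafish TRa-Gal4 reporter transcript above DMSO baseline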
Sequence of zebrafish Thyroid Hormone Receptor alpha (TRa), thraa (gene 30670) (Q98867 whole entry, looked up, the tested form may be a part): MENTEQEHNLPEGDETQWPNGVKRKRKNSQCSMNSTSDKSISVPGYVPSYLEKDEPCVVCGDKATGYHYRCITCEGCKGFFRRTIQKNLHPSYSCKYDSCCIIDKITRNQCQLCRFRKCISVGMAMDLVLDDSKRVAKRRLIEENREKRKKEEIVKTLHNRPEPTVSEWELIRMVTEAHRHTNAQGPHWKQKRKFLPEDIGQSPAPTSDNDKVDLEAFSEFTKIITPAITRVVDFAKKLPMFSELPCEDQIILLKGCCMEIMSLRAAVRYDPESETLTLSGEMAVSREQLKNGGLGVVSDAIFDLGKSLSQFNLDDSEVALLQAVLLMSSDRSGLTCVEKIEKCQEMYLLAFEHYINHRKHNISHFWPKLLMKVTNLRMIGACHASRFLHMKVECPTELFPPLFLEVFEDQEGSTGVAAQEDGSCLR
Procedure, shortened: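 Transient transfection of human HepG2 with GAL4-UAS reporter units, then 24 h chemical treatment. RNA isolated, reverse-transcribed, PCR-amplified, FAM-labelled, HpaI-digested and run on capillary electrophoresis. Gain-of-signal relative to DMSO.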

[7] = system: zebrafish Peroxisome Proliferator-activated Receptor gamma (PPARg), gene 557037; experiment: ATG_zfPPARg_XSP2: Attagene TRANS-FACTORIAL Multi-Species (XSP2) HepG2 Assay for zebrafish Peroxisome Proliferator-activated Receptor gamma (PPARg) (AID 2283833);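 further: actives increase reporter signal over DMSO so AC50 reflects activation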
Procedure, shortened: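 After 24 h chemical exposure, RNA from transiently transfected HepG2 (chimeric NR-Gal4 TRANS reporters) was reverse-transcribed, PCR-amplified, 6-FAM-labelled, HpaI-cut and sized by capillary electrophoresis. Induction was scored in the positive direction relative to DMSO.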

[8] = system: turtle Thyroid Hormone Receptor, alpha (TRa), gene 101949057; experiment: ATG_trTRa_XSP2: Attagene TRANS-FACTORIAL Multi-Species (XSP1) HepG2 Assay for turtle Thyroid Hormone Receptor, alpha (TRa) (AID 2283834);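 further: hits raise reporter mRNA over the DMSO baseline so AC50 marks activators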
Procedure, shortened: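 Turtle TRa-Gal4 chimera activity in transfected human HepG2 cells: reporter transcripts quantified by RT-PCR, 6-FAM labelling and capillary electrophoresis 24 h post-dosing; positive direction versus DMSO, medium containing 3 nM 6-alpha-fluorotestosterone and 1.5 nM norgestrel.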

[9] = system: zebrafish Androgen Receptor (AR), gene 100005148; experiment: ATG_zfAR_XSP2: Attagene TRANS-FACTORIAL Multi-Species (XSP2) HepG2 Assay for zebrafish Androgen Receptor (AR) (AID 2283825);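 further: hits raise reporter mRNA above DMSO so AC50 reflects agonist-type gain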
Procedure, shortened: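 Zebrafish AR–GAL4 chimera transiently expressed with GAL4-UAS reporter in HepG2 cells, co-stimulated with 3 nM 6-alpha-fluorotestosterone and 1.5 nM norgestrel; 24 h dosing, reporter mRNA read by RT-PCR/capillary electrophoresis versus DMSO.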

[10] = ATG_M_32_XSP2: Attagene TRANS-FACTORIAL Multi-Species (XSP2) HepG2 Assay for M19 Transcription Factor (Internal Marker) (AID 2283826)
Procedure, shortened: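 Read-out: reporter mRNA quantified by RT-PCR, FAM labeling, HpaI digestion and capillary electrophoresis, 24 h after dosing transfected HepG2 cells. Medium carried 3 nM 6-alpha-fluorotestosterone plus 1.5 nM norgestrel; gain of signal fitted against DMSO.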

COP(=S)(OC)Oc1ccc([N+](=O)[O-])c(C)c1
AC50 [1]: 32.5 µM (active)
AC50 [2]: 85.1 µM (active)
AC50 [3]: 55.8 µM (active)
AC50 [4]: 31.3 µM (active)
AC50 [5]: 4.6 µM (active)
outcome [6]: inactive
outcome [7]: inactive
outcome [8]: inactive

N#Cc1c[nH]cc1-c1cccc2c1OC(F)(F)O2
AC50 [1]: 1.51 µM (active)
AC50 [2]: 1.22 µM (active) and 859 nM (active)
AC50 [3]: 14 µM (active) and 21.7 µM (active)
AC50 [4]: 27.2 µM (active)
AC50 [5]: 6.52 µM (active) and 6.26 µM (active)
AC50 [6]: 27 µM (active)
outcome [6]: inactive
outcome [7]: inactive
outcome [8]: inactive

COP(=S)(OC)SCn1nnc2ccccc2c1=O
AC50 [1]: 24.7 µM (active)
outcome [1]: inactive
outcome [2]: inactive
AC50 [3]: 93.7 µM (active) and 23.2 µM (active)
AC50 [4]: 51.6 µM (active) and 32.6 µM (active)
outcome [5]: inactive
outcome [7]: inactive
outcome [8]: inactive

C=C(C)CN(CC)c1c([N+](=O)[O-])cc(C(F)(F)F)cc1[N+](=O)[O-]
AC50 [1]: 7.36 µM (active) and 44.2 µM (active)
AC50 [2]: 10.5 µM (active) and 7.61 µM (active)
AC50 [3]: 41 µM (active) and 23 µM (active)
AC50 [4]: 43.7 µM (active) and 52.8 µM (active)
AC50 [5]: 3.92 µM (active) and 2.8 µM (active)
outcome [6]: inactive
outcome [7]: inactive

CC(C)NC(=O)N1CC(=O)N(c2cc(Cl)cc(Cl)c2)C1=O
outcome [9]: inactive
outcome [10]: inactive
AC50 [1]: 6.97 µM (active)
outcome [2]: inactive
AC50 [3]: 33.2 µM (active)
AC50 [4]: 40.6 µM (active)
AC50 [5]: 6.7 µM (active)
outcome [6]: inactive
outcome [7]: inactive
outcome [8]: inactive

Cc1c(COC(=O)[C@@H]2[C@H](/C=C(\Cl)C(F)(F)F)C2(C)C)cccc1-c1ccccc1
outcome [9]: inactive
AC50 [1]: 26.1 µM (active)
AC50 [2]: 100 µM (active)
outcome [3]: inactive
outcome [4]: inactive
AC50 [5]: 2 µM (active)
outcome [6]: inactive
outcome [8]: inactive

CC1(C)CCC(=Cc2ccc(Cl)cc2)C1(O)Cn1cncn1 (stereo not drawn)
outcome [10]: inactive
AC50 [1]: 13.4 µM (active)
AC50 [2]: 63 µM (active)
outcome [3]: inactive
outcome [4]: inactive
AC50 [5]: 6.24 µM (active)
outcome [6]: inactive
outcome [7]: inactive
outcome [8]: inactive

CSC(=O)c1c(C(F)F)nc(C(F)(F)F)c(C(=O)SC)c1CC(C)C
outcome [10]: inactive
AC50 [1]: 3.05 µM (active)
AC50 [2]: 5.69 µM (active)
AC50 [3]: 6.53 µM (active)
AC50 [4]: 5.52 µM (active)
AC50 [5]: 0.442 µM (active)

CC1(C)C(C=C(Cl)Cl)C1C(=O)OC(C#N)c1cccc(Oc2ccccc2)c1 (stereo not drawn)
outcome [10]: inactive
AC50 [1]: 17.5 µM (active)
AC50 [2]: 63.6 µM (active)
AC50 [3]: 14.2 µM (active)
AC50 [4]: 27.8 µM (active)
AC50 [5]: 2.65 µM (active)
outcome [6]: inactive
AC50 [7]: 12.6 µM (active)
outcome [8]: inactive

CCN(CC)C(=O)C(C)Oc1cccc2ccccc12 (stereo not drawn)
outcome [10]: inactive
AC50 [1]: 7.99 µM (active)
AC50 [2]: 25.5 µM (active)
AC50 [3]: 39.8 µM (active)
AC50 [4]: 42.6 µM (active)
AC50 [5]: 6.17 µM (active)
outcome [6]: inactive
outcome [7]: inactive
outcome [8]: inactive
